Assay outcomes from PubChem.
HT1080 IDH1KD tx: qHTS for induction of synthetic lethality in tumor cells producing 2HG: qHTS for the HT-1080-IDH1KD cell line; HT-1080 IDH1 knockdown viability, ATP luminescence, 48 h; Potency, µM (titrated, usually from 46.1 µM), inactives show at the highest dose activity, negative = toxicity, most hits filed as cytotoxic; hit rate 2% among 360,000;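 further: potency means the concentration at half of the fitted maximal effect; 0% = DMSO wells and -100% = cell-free medium wells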
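In this qHTS, HT-1080 cells depleted of IDH1 are exposed for 48 h at 37 °C to compound titrations. Toxicity is scored from CellTiter-Glo luminescence, with DMSO as full viability and medium alone as none.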
TDP1 cell CPT: qHTS for Inhibitors of human tyrosyl-DNA phosphodiesterase 1 (TDP1): qHTS in cells in presence of CPT; chicken DT40 Tdp1-/-;hTDP1 cells + 20 nM CPT, ATP luminescence, 48 h; Potency, µM (top dose mostly 46.2 µM), without a hit: at the highest dose activity change, negative = growth inhibition, actives largely listed as inhibitors; hit rate 12% among 420,000; AID 686979, 2013; further: potency means the concentration at half of the fitted maximal effect; nearly all actives have a fitted effect of over 55% in size
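Cell growth measured by CellTiter-Glo luminescence after a minimum 48 h, 37 C compound exposure with 20 nM CPT in Tdp1-knockout DT40 cells stably expressing hTDP1, seeded 400/well; qHTS titration format.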
IL1B secr inh: qHTS for Inhibitors of Inflammasome Signaling: IL-1-beta AlphaLISA Primary Screen; THP-1 LPS/ATP IL-1B secretion, AlphaLISA, 16 h; stronger effect = lower value; activity change, % at 57.5 µM; hit rate 4.7% among 360,000; in the data active means activity change below about -50%; inconclusive means mostly about -30% to -49%
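THP-1 cells pretreated 1 hr with compounds (up to 57.5 uM final), then stimulated with LPS (250 ng/mL final) plus ATP (1.25 mM final); secreted IL-1B measured by AlphaLISA after 16 hr, decreased signal indicating inhibition.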
HT1080NT lethal: qHTS for induction of synthetic lethality in tumor cells producing 2HG: qHTS for the HT-1080-NT fibrosarcoma cell line; HT-1080-NT fibrosarcoma viability, CellTiter-Glo ATP luminescence, 48 h; AID 686970, 2013; Potency, µM (highest dose often 46.1 µM), for inactives: at the top dose activity, negative = less viability, actives largely listed as cytotoxic; hit rate 1.6% among 360,000;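 further: NT is the 2HG producing partner of a matched IDH1 knockdown line; potency means the concentration at half of the fitted maximal effect; 0% = DMSO-treated cells and -100% = media-only wells without cells; nearly all actives have a fitted effect of over 55% in size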
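HT-1080-NT; 750 cells/well; 5% FBS RPMI; 48 h compound, 37 degrees C; CellTiter-Glo luminescence; curve fitting and curve-class assignment.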
12-LOX inh: Primary qHTS assay for inhibitors of human arachidonate 12S-lipoxygenase (ALOX12): Round 2 | Polyunsaturated fatty acid lipoxygenase ALOX12 (Homo sapiens), P18054 | purified 12hLO, xylenol orange hydroperoxide absorbance | Potency, µM (top dose mostly 108 µM), for inactives: top-dose activity change, negative = inhibition, hits mostly inhibitors | hit rate 1.1% among 580,000 | AID 1671190, 2021; further: potency means the concentration at half of the fitted maximal effect
Target sequence (P18054 whole entry, looked up): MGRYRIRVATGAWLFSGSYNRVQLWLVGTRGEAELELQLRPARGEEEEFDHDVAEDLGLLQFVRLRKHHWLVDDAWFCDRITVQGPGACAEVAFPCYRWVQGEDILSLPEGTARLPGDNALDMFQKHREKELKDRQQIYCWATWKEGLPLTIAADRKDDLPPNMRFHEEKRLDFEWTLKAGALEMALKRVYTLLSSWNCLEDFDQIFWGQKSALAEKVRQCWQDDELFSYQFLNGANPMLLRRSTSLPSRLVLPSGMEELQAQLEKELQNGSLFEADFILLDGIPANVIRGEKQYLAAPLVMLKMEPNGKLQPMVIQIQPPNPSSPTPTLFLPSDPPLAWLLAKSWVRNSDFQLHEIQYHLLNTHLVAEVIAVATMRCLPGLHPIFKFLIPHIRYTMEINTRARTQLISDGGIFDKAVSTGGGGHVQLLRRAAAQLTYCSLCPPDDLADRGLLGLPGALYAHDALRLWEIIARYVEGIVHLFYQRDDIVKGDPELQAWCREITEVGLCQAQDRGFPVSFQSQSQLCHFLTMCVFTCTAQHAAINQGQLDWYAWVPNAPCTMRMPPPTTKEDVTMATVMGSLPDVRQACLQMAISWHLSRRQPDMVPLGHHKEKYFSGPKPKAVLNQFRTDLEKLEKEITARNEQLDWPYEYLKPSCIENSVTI
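Purified human 12hLO (150 nM final) in 25 mM Hepes, 0.01% Triton X-100, pH 7.0 was preincubated 15 min at room temperature with compound. Then 40 uM arachidonic acid was added, 30 min. Hydroperoxide was read by Fe-XO absorbance ratio 573/405 nm.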
TDP1 cell noCPT: qHTS for Inhibitors of human tyrosyl-DNA phosphodiesterase 1 (TDP1): qHTS in cells in absence of CPT. DT40 Tdp1-/- hTDP1 cells, no CPT, ATP luminescence, 48 h. Potency, µM (highest dose often 46.2 µM), without a hit: at the highest dose activity change, negative = growth inhibition, usual class: inhibitors. hit rate 15% among 420,000. AID 686978, 2013; further: potency means the concentration at half of the fitted maximal effect; nearly all actives have a fitted effect of over 55% in size
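Cells were dispensed at 400 per well, compounds added by pin tool, plates incubated ≥48 hr at 37 °C, then CellTiter-Glo added for 30 min at room temperature before luminescence reading. Line: DT40 Tdp1-/- complemented with hTDP1; camptothecin omitted.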
* hit, by the source's call; ! = repeats disagree; [ ] = remark or other dose. This is one part of a sample in which hits are shown more often than they occur. Unless noted, the call rests on the fitted dose curve; in most records, active means well fitted curve in the direction sought with a large enough effect; inconclusive means small, poorly fitted or top-dose-only effect, or another doubt; inactive means no such curve, though single readings can be large; an effect the other way counts as inactive or inconclusive. Unless noted, on the % scale 0 is the no-effect control and ±100 the full control effect.

COc1ccc(NC(=O)c2cc(C3CCCCN3S(=O)(=O)c3cccs3)on2)c(C)c1 (stereo not given) was read as HT1080 IDH1KD tx -12%, TDP1 cell CPT inconclusive, IL1B secr inh 10, HT1080NT lethal -2%, 12-LOX inh -6% and TDP1 cell noCPT 23µM*.
`CC(C)c1cc(-c2nc(-c3ccccc3)no2)n[nH]1` gave TDP1 cell CPT inconclusive, 12-LOX inh -16% and TDP1 cell noCPT inconclusive.
For CCOC(=O)c1cccc(NC(=O)c2ccc3nc(Cc4ccccc4)oc3c2)c1 the results were TDP1 cell CPT 23µM*, 12-LOX inh -2% and TDP1 cell noCPT 16µM*.
Screening CCCCNC(=O)CN1C(=O)NC2(CCC(C)CC2)C1=O (stereo not given) returned 12-LOX inh 76%.
`O=S1(=O)c2cccc3cccc(c23)N1Cc1nnc(-c2ccccc2Br)o1` gave HT1080 IDH1KD tx inconclusive, TDP1 cell CPT 15µM*, IL1B secr inh -21, HT1080NT lethal -1%, 12-LOX inh 0% and TDP1 cell noCPT 18µM*.
For Cc1oc2c(cc(NS(=O)(=O)c3ccc(C(C)C)cc3)c3ccccc32)c1C(=O)O the results were HT1080 IDH1KD tx -10%, TDP1 cell CPT -16%, IL1B secr inh 39, HT1080NT lethal -13%, 12-LOX inh inconclusive and TDP1 cell noCPT 19%.
`COC(=O)CC1(C(=O)OC)Oc2ccc(Br)cc2C(=O)N1c1cccc(Cl)c1Cl` (stereo not given) gave HT1080 IDH1KD tx inconclusive, TDP1 cell CPT 3.7µM*, IL1B secr inh 19, HT1080NT lethal 21µM*, 12-LOX inh 6% and TDP1 cell noCPT 6.5µM*.
Screening Cc1cccc(C)c1OCC(=O)N/N=C/c1ccc2c(c1)OCO2 returned HT1080 IDH1KD tx inconclusive, TDP1 cell CPT 2.9µM*, IL1B secr inh 43, HT1080NT lethal 15µM*, 12-LOX inh 7% and TDP1 cell noCPT 3.7µM*.
Screening Cc1noc2ncnc(Nc3ccc(F)cc3)c12 returned TDP1 cell CPT 0%, 12-LOX inh 2% and TDP1 cell noCPT -10%.
For CCOc1cccc(/C=C/c2ccc3cccc(O)c3n2)c1OC the results were HT1080 IDH1KD tx inconclusive, TDP1 cell CPT 21µM*, IL1B secr inh 27, HT1080NT lethal inconclusive, 12-LOX inh inconclusive and TDP1 cell noCPT 18µM*.
Screening Cc1noc(C)c1CC(=O)N1CCCC(C(=O)c2ccc(C(C)(C)C)cc2)C1 (stereo not given) returned HT1080 IDH1KD tx -2%, TDP1 cell CPT 21µM*, IL1B secr inh 15, HT1080NT lethal 1%, 12-LOX inh 0% and TDP1 cell noCPT 21µM*.
`CCCNS(=O)(=O)c1cc(-c2nn3c(C)nnc3c3ccccc23)ccc1C` gave TDP1 cell CPT inconclusive, 12-LOX inh inconclusive and TDP1 cell noCPT 18µM*.
O=C(N/N=C/c1ccncc1)c1cc2c(ccc3ccccc32)o1 was read as HT1080 IDH1KD tx 6%, TDP1 cell CPT 6%, IL1B secr inh -3, HT1080NT lethal -2%, 12-LOX inh 455% and TDP1 cell noCPT -7%.
`CCOCCCNS(=O)(=O)c1ccc(NC(=O)c2ccc3c(c2)OCO3)cc1` gave 12-LOX inh -11%.
O=C(CCN1C(=O)/C(=C\c2ccccc2F)SC1=S)N1CCOCC1 was read as HT1080 IDH1KD tx 3%, TDP1 cell CPT inconclusive, IL1B secr inh -2, HT1080NT lethal -4%, 12-LOX inh inconclusive and TDP1 cell noCPT 0.73µM*.
Screening N#CCC(=O)N/N=C/c1cn(Cc2cccc3ccccc23)c2ccccc12 returned HT1080 IDH1KD tx 10µM*, TDP1 cell CPT 5.2µM*, IL1B secr inh 0, HT1080NT lethal inconclusive, 12-LOX inh 0% and TDP1 cell noCPT 3.7µM*.
For Cc1cc(Cn2cc3c4c(cccc42)[C@H](CC(C)C)N[C@H](C(=O)NCCN(C)C)C3)no1 the results were 12-LOX inh 78%.
Cc1oc(-c2ccccc2)nc1CC(=O)N(CCC#N)Cc1ccco1 was read as 12-LOX inh 11%.
CCCOc1cccc(-c2cc(C(=O)O)c3cc(C)ccc3n2)c1 was read as 12-LOX inh -17%.
CCn1cc(C2N3CC4(CC)CN2CC(CC)(C3)C4=O)c2ccccc21 (stereo not given) was read as TDP1 cell CPT inconclusive, 12-LOX inh 2% and TDP1 cell noCPT 18µM*.
For CN1CCCCC(NC(=O)CCl)C1=O (stereo not given) the results were 12-LOX inh -4%.
O=C(CCc1ccccc1)NC1(Cc2ccccc2)CCN(CCCc2ccccc2)C1=O (stereo not given) was read as HT1080 IDH1KD tx inconclusive, TDP1 cell CPT 16µM*, IL1B secr inh -15, HT1080NT lethal inconclusive, 12-LOX inh 3% and TDP1 cell noCPT 8.2µM*.
CCOC(=O)C(=O)N(C)c1c(CC)nc2c(OCc3ccccc3)cccn12 was read as HT1080 IDH1KD tx 0%, TDP1 cell CPT -20%, IL1B secr inh 1, HT1080NT lethal 24%, 12-LOX inh 0% and TDP1 cell noCPT -27%.
`CC(C)(C)OC(=O)N1CCC(c2c(C(=O)N3CCN(C(=O)c4ccco4)CC3)cnn2-c2ccccc2Cl)CC1` gave TDP1 cell CPT -27%, 12-LOX inh -5% and TDP1 cell noCPT inconclusive.
